Reference: PubChem BioAssay AID1159580 (chemical genetic matrix, 2015)
In all, about 5,500 compounds went through this assay and about 2,000 (36%) were called active. About 18% were inconclusive and are not listed. Rule as the data show it: active = normalized growth mostly below about 0.91 (no sharp cut-off); inconclusive = no clear call, values can overlap the other calls; inactive = mostly above about 0.92. Some of the results follow.

Test: chemical genetic growth profiling, strain panel (AID 1159580);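 also: tested at 20 µM; growth read once vehicle control cultures reached saturation at 30 °C; 1 = growth at the plate median or of vehicle wells; lower values mean less growth of the strain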
Conditions: S. cerevisiae deletion strains, growth OD
[1] = locus YDR150W, strain NUM1, hits give low values
[2] = locus YMR263W, strain SAP30, hits give low values
[3] = locus YMR307W, strain GAS1, hits give low values
[4] = locus YNL322C, strain KRE1, hits give low values
[5] = locus YPL055C, strain LGE1, hits give low values
[6] = locus YDL101C, strain DUN1, hits give low values
[7] = locus YHR030C, strain SLT2, hits give low values

Measured: normalized growth

NC(=O)c1ccc(OCC(O)CN2CC=C(c3ccc(F)cc3)CC2)cc1 (stereo unspecified)
inactive: locus YAL040C, strain CLN3, hits give low values 1.06 | locus YCL061C, strain MRC1 (second series), hits give low values 0.982 | [1] 1.01 | locus YDR363W, strain ESC2, hits give low values 0.964 | locus YER002W, strain NOP16, hits give low values 1.01 | [2] 0.98 | [3] 0.998 | locus YNL128W, strain TEP1, hits give low values 1.01 | locus YNL175C, strain NOP13, hits give low values 1.03 | locus YNL197C, strain WHI3, hits give low values 1 | locus YNL224C, strain SQS1, hits give low values 1.01 | [4] 0.962 | locus YOR083W, strain WHI5 (second series), hits give low values 1 | [5] 0.98

COc1ccc(N=C2SCC(c3ccc(C)cc3)=NN2CCO)cc1
inactive: locus YAR019C, strain CDC15, hits give low values 0.975 | locus YBL105C, strain PKC1, hits give low values 0.985 | locus YBR135W, strain CKS1, hits give low values 0.979 | locus YBR136W, strain MEC1, hits give low values 0.972 | locus YBR160W, strain CDC28, hits give low values 0.982 | locus YDL017W, strain CDC7, hits give low values 0.982 | locus YDL028C, strain MPS1, hits give low values 0.971 | [6] 0.982 | locus YDL108W, strain KIN28, hits give low values 0.981 | locus YDL132W, strain cdc53, hits give low values 0.98 | locus YDL214C, strain PRR2, hits give low values 0.975 | locus YDR052C, strain DBF4, hits give low values 0.988 | locus YDR054C, strain cdc34, hits give low values 0.979 | locus YDR226W, strain ADK1, hits give low values 0.981 | locus YDR477W, strain SNF1, hits give low values 0.958 | locus YER123W, strain YCK3, hits give low values 0.943 | locus YER133W, strain GLC7, hits give low values 0.971 | locus YFL009W, strain cdc4, hits give low values 0.972 | locus YFL029C, strain CAK1, hits give low values 0.964 | locus YFR003C, strain YPI1, hits give low values 0.98 | locus YFR019W, strain FAB1, hits give low values 0.985 | locus YFR028C, strain CDC14, hits give low values 0.972 | locus YGR040W, strain KSS1, hits give low values 0.961 | locus YGR052W, strain FMP48, hits give low values 1.01 | locus YGR092W, strain DBF2, hits give low values 0.947 | [7] 0.95 | locus YHR079C, strain IRE1, hits give low values 0.968 | locus YHR082C, strain KSP1, hits give low values 0.991 | locus YHR205W, strain SCH9, hits give low values 0.987 | locus YIL147C, strain SLN1, hits give low values 0.977 | locus YJL095W, strain BCK1, hits give low values 0.973 | locus YJL128C, strain PBS2, hits give low values 0.955 | locus YJL157C, strain FAR1, hits give low values 0.979 | locus YJR016C, strain ILV3, hits give low values 0.979 | locus YJR066W, strain TOR1 (second series), hits give low values 0.925 | locus YJR066W, strain TOR1, hits give low values 0.962 | locus YKL048C, strain ELM1, hits give low values 0.997 | locus YKL067W, strain YNK1, hits give low values 0.971 | locus YKL101W, strain HSL1, hits give low values 0.976 | locus YKL193C, strain SDS22, hits give low values 0.975 | locus YKL203C, strain TOR2, hits give low values 1.02 | locus YLR113W, strain HOG1, hits give low values 0.915 | locus YLR133W, strain CKI1, hits give low values 0.976 | locus YLR403W, strain SFP1, hits give low values 0.976 | locus YML070W, strain DAK1, hits give low values 0.956 | locus YMR001C, strain CDC5, hits give low values 0.984 | locus YMR205C, strain PFK2 (second series), hits give low values 0.971 | locus YMR277W, strain FCP1, hits give low values 0.978 | locus YNL006W, strain LST8, hits give low values 0.986 | locus YNL020C, strain ARK1, hits give low values 0.983 | locus YNL161W, strain CBK1, hits give low values 0.978 | locus YNL183C, strain NPR1, hits give low values 0.941 | locus YNL207W, strain RIO2, hits give low values 0.978 | locus YNL222W, strain SSU72, hits give low values 0.972 | locus YNL307C, strain MCK1 (second series), hits give low values 0.98 | locus YOL078W, strain AVO1, hits give low values 0.977 | locus YOL136C, strain PFK27, hits give low values 0.96 | locus YOR061W, strain CKA2, hits give low values 0.983 | locus YOR119C, strain RIO1, hits give low values 0.999 | locus YOR231W, strain MKK1, hits give low values 0.963 | locus YOR329C, strain SCD5, hits give low values 0.983 | locus YPL031C, strain PHO85, hits give low values 0.969 | locus YPL153C, strain RAD53, hits give low values 0.97 | locus YPL204W, strain HRR25, hits give low values 0.961 | locus YPL209C, strain IPL1, hits give low values 0.977 | locus YPL256C, strain CLN2, hits give low values 0.946 | locus YPR025C, strain CCL1, hits give low values 0.985 | locus YPR106W, strain ISR1, hits give low values 0.979 | locus YPR111W, strain DBF20, hits give low values 0.968 | strain NNK1, hits give low values 0.983 | strain TSCII, hits give low values 0.982

O=C1CC(=O)CC(c2ccc(Cl)c(Cl)c2)C1
inactive: locus YAL013W, strain DEP1, hits give low values 0.982 | locus YBR229C, strain ROT2, hits give low values 0.998 | [6] 1.02 | [1] 1.04 | locus YEL061C, strain CIN8, hits give low values 0.978 | locus YGR078C, strain PAC10, hits give low values 0.997 | [7] 1.04 | locus YHR087W, strain rtc3, hits give low values 0.98 | locus YJR043C, strain POL32, hits give low values 1.01 | locus YJR075W, strain HOC1, hits give low values 1.01 | locus YKL190W, strain CNB1, hits give low values 0.998 | locus YLR039C, strain RIC1, hits give low values 0.959 | locus YLR058C, strain SHM2 (second series), hits give low values 0.985 | locus YLR085C, strain ARP6, hits give low values 0.983 | locus YLR262C, strain YPT6, hits give low values 0.949 | locus YML094W, strain GIM5, hits give low values 0.99 | locus YMR219W, strain ESC1, hits give low values 0.991 | [2] 1.01 | [3] 1.02 | locus YNL153C, strain GIM3, hits give low values 0.997 | locus YNL298W, strain CLA4 (second series), hits give low values 1 | [4] 0.976 | locus YNR030W, strain Alg12, hits give low values 1 | [5] 1.15 | locus YPL241C, strain CIN2, hits give low values 1.01 | locus YPR135W, strain CTF4, hits give low values 1.22
